# Source: PubChem BioAssay (Tox21)
# Several values for one entry are separate records, joined by “and”; a condition that tells them apart may be missing. Equal values may be shown once. Results filed as inconclusive are left out. Entries that show only a call come without a potency. Some compounds were tested as several samples or in several runs, with calls that do not always agree. Activity calls are given as the source filed them. Calls follow the shape of the dose curve; as a rule, active = well fitted activation curve with a large enough effect in the repeat runs; inconclusive = weak or mixed curves; inactive = flat fitted curve, though single readings scatter.
# Test: A CellTox Green Cytotoxicity Assay to monitor cytotoxicity in HepG2 cells - 16 hour (AID 1224876); also: nearly all actives have a fitted effect of over 45% in size
# Details: CellTox Green fluorescence; series mostly up to 76.8 µM
# From the text: National Center for Advancing Translational Sciences [NCATS]
# NIH Chemical Genomics Center [NCGC]
# U.S. Environmental Protection Agency [EPA]
# National Institutes of Environmental Health Sciences [NIEHS]
# National Toxicology Program [NTP]
# Cell-based models are critical for drug discovery. Determining the natural cytotoxic effects resulting from test compounds is an essential research activity. A CellTox Green Cytotoxicity Assay to monitor cytotoxicity in real time of continues cell culture during 40 hours of the compound treatment was used to screen Tox21 10K library compounds in HepG2 cells. CellTox Green Cytotoxicity Assay is a nonlytic, homogeneous, biofluorescent method to measure cytotoxicity in cell culture after experimental manipulation. The assay system uses a proprietary asymmetric cyanine dye that is excluded from viable cells but preferentially stains the dead cell's DNA. […] Viable cells produce no appreciable increases in fluorescence. Therefore, the fluorescence signal produced by the binding interaction with dead cell DNA is proportional to cytotoxicity.
# The mixture of HepG2 cell suspension and reagents were dispensed at 600cells/6 ul/well in 1536-well tissue culture treated black solid bottom plates using a Multidrop dispenser. After the assay plates were incubated at a 37 C/5% CO2 incubator for 5 hours, 23 nL of compounds dissolved in DMSO, positive and negative controls was transferred to the assay plate by a pintool work station. The plates were incubated at 37 C for 40 hours. The fluorescence intensity were measured at 0h, 8h, 16h, 24h, 32h and 40h time points using ViewLux plate reader during compound treatment.
# Potency is read from the fitted curve at half-maximal effect.
Structure (SMILES),Potency,cytotoxicity increase
Cc1occc(=O)c1O,inactive,–
CCCCCCCCCCCCOCCO,inactive,–
CN(C)CCCN,inactive,–
CCOC(=O)NNc1nncc2ccccc12,inactive,–
CCCCCCOCCO,inactive,–
O=C(O)CC(C(=O)O)C(CC(=O)O)C(=O)O (stereo not given),inactive,–
CCN(CC)CCCC(C)Nc1ccnc2cc(Cl)ccc12 (stereo not given),–,-7.78% [at 6.97 µM] (inactive) and 19.1% [at 15.8 µM] (inactive)
CCCSc1ccc2nc(NC(=O)OC)[nH]c2c1,inactive,–
CCCCCCCCCCCCCCCO,inactive,–
c1ccc(OCCOc2ccccc2)cc1,inactive,–
Nc1cc([N+](=O)[O-])ccc1O,inactive,–
CCCCC(CC)COC(=O)CS (stereo not given),inactive,–
CSCCC=O,inactive,–
O=P(OC(CCl)CCl)(OC(CCl)CCl)OC(CCl)CCl,inactive,–
O=C(Oc1ccccc1)c1ccccc1,inactive,–
O=c1[nH]c(=O)n([C@H]2CCCO2)cc1F,inactive,–
CC(C)c1ccc(S(=O)(=O)O)cc1,inactive,–
C=CCNC(N)=S,inactive,–
COc1ccc(Cl)cc1C(=O)NCCc1ccc(S(=O)(=O)NC(=O)NC2CCCCC2)cc1,inactive,–
CCCCCC1=CCCC1=O,inactive,–

Structure (SMILES),Potency,cytotoxicity increase
Cc1cccc(O)c1,inactive,–
Cc1cc(C)c(C)cc1C,inactive,–
O=C(OCCOCCOC(=O)c1ccccc1)c1ccccc1,inactive,–
Oc1cccc2ccccc12,inactive,–
CCCCC(CC)CO (stereo not given),inactive,–
O=C(O)CCCCCCCCCCC(=O)O,inactive,–
CC(=O)c1ccccc1,inactive,–
CCCCCCCCCCCCS,inactive,–
Cc1cccnc1,inactive,–
OCc1cccnc1,inactive,–
CCCCC(CC)COC(=O)CCCCC(=O)OCC(CC)CCCC (stereo not given),inactive,–
CCN(CC)c1ccc(C(=O)c2ccccc2C(=O)O)c(O)c1,inactive,–
COc1ccc2cc([C@H](C)C(=O)O)ccc2c1,inactive,–
CCCCCCCCC/C=C/CC1CC(=O)OC1=O (stereo not given),inactive,–
CCCCCCCC(=O)OC,inactive,–
CC[C@H](C)C(=O)O[C@H]1C[C@@H](C)C=C2C=C[C@H](C)[C@H](CC[C@@H]3C[C@@H](O)CC(=O)O3)[C@H]21,49.6 µM (active) and inactive and 16.9 µM (active),–
FC(F)(F)c1ccc(Cl)c(Cl)c1,inactive,–
CCCC(C)=O,inactive,–
C=C(C)C(=O)O[C@H]1C[C@@H]2CC[C@@]1(C)C2(C)C,inactive,–
CN(C)CCOCCN(C)C,inactive and 43.6 µM (active),–
